We go through eight compounds from PubChem BioAssay (NCI).

This is part of a sample that, as a whole, favours compounds with a hit. Of some 83,000 tested, about 20% had one in any assay.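 Values shown are percent growth following 48 h exposure of cells in 96-well plates to a single concentration of compound; below 10 was considered active.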 A number with no mark means an inactive call. The source made the active and inactive calls.

Among the test systems are NCI-H23 lung; NCI-H226 lung; NCI-H322M lung; HOP-62 NSCLC; NCI-H460 lung; HOP-92 NSCLC; NCI-H522 lung; A549/ATCC NSCLC; 786-0 renal; COLO 205 colon; DU-145 prostate; K-562 leukemia; MALME-3M melanoma; MDA-MB-231 breast; RXF 393 renal; SF-268 CNS; SF-295 CNS; SF-539 CNS; UACC-257 melanoma; M14 melanoma.
Test in all cases: NCI-60 one-dose screen, 48 h (100 = growth as untreated, 0 = no growth, -100 = all killed)
What all share (conditions): 10 µM unless noted

As for `C=CN(C(=O)N1CCN(c2cc3c(cc2F)c(=O)c(C(=O)O)cn3C2CC2)CC1)c1nc(-c2ccc(Cl)cc2)cs1`, the growth is 67.8% with NCI-H23 lung; 87.9% in the test on NCI-H226 lung; 69.4% with NCI-H322M lung; 69.4% in the test on HOP-62 NSCLC; 23.5% in the test on NCI-H460 lung; 60.1% in the test on HOP-92 NSCLC. Further, the growth in the test with NCI-H522 lung was 64.7%; with A549/ATCC NSCLC, 40.7%; in the test on 786-0 renal, 82.8%; in the test on COLO 205 colon it was 84.2%; with DU-145 prostate, 81.1%; in the test with K-562 leukemia it was 47.6%. Also, the growth is 89.9% in the test on MALME-3M melanoma; 76.4% in the test on MDA-MB-231 breast; 53.3% in the test on RXF 393 renal; 44.7% in the test on SF-268 CNS; 58.6% in the test on SF-295 CNS; 67% in the test with SF-539 CNS. Further, the growth is 87.6% in the test with UACC-257 melanoma and 60.2% with M14 melanoma.
Turning to `O=C(/C=C/c1cn(-c2ccccc2)nc1-c1ccccc1)CCC(=O)NO`, the growth is 99.3% with NCI-H23 lung; 93.9% in the test on NCI-H226 lung; 106% in the test with NCI-H322M lung; 93.3% in the test with HOP-62 NSCLC; 113% with NCI-H460 lung; 109% with HOP-92 NSCLC. Also, the growth in the test on NCI-H522 lung is 79.5%; with A549/ATCC NSCLC it was 91.5%; in the test with 786-0 renal, 97.3%; in the test with COLO 205 colon, 107%; in the test with DU-145 prostate, 112%; in the test on K-562 leukemia, 99.6%. Besides, the growth in the test on MALME-3M melanoma is 104%; in the test with MDA-MB-231 breast, 105%; in the test on RXF 393 renal it was 102%; in the test with SF-268 CNS it was 97%; in the test on SF-295 CNS, 96.1%; with SF-539 CNS, 113%. The growth is 92.7% in the test on UACC-257 melanoma and 100% with M14 melanoma.
On to `Cc1ccc(S(=O)(=O)OC[C@]23CCC(C)(C)C[C@H]2C2=CC[C@@H]4[C@@]5(C)CCCNC(C)(C)[C@@H]5CC[C@@]4(C)[C@]2(C)CC3)cc1`, for which the growth with NCI-H23 lung is 73.7%; with NCI-H226 lung it was 81.8%; in the test on NCI-H322M lung it was 79.7%; in the test with HOP-62 NSCLC, 78.1%; in the test on NCI-H460 lung it was -60.2% (active); with HOP-92 NSCLC it was 41.8%. The growth in the test with NCI-H522 lung was 62%; in the test on A549/ATCC NSCLC, 34.6%; with 786-0 renal it was 34.7%; in the test with COLO 205 colon it was -66.5% (active); in the test on DU-145 prostate it was 37.9%; with K-562 leukemia, -20% (active). For the same compound, the growth is 95.8% in the test on MALME-3M melanoma; 45.6% in the test on MDA-MB-231 breast; 67.9% with RXF 393 renal; 69.6% in the test with SF-268 CNS; 104% with SF-295 CNS; 74.8% in the test on SF-539 CNS. Besides, the growth is 97.4% with UACC-257 melanoma and 80.7% in the test on M14 melanoma.
For the compound `COc1cc(/C=C/c2cn[nH]c2-c2ccc(C)cc2)cc(OC)c1OC`, the growth with NCI-H23 lung is 56.2%; with NCI-H226 lung it was 65.4%; in the test with NCI-H322M lung, 56.7%; in the test on HOP-62 NSCLC, 33.8%; in the test with NCI-H460 lung, 17.1%; in the test on HOP-92 NSCLC, 45.6%. Also, the growth is 23.1% in the test with NCI-H522 lung; 29.2% with A549/ATCC NSCLC; 37.1% in the test on 786-0 renal; 12.6% in the test on COLO 205 colon; 43.4% with DU-145 prostate; 15.5% with K-562 leukemia. In addition, the growth was 52.3% in the test on MALME-3M melanoma; 47.4% in the test with MDA-MB-231 breast; 16.1% in the test on RXF 393 renal; 49.2% in the test on SF-268 CNS; 11.5% in the test with SF-295 CNS; 41.7% with SF-539 CNS. Moreover, the growth in the test with UACC-257 melanoma was 39.5%; in the test with M14 melanoma, -3.71% (active).
Take `CC(C)NS(=O)(=O)/N=C1\NC(=O)NC1=C(Cl)Cl`: the growth with NCI-H23 lung was 101%; in the test with NCI-H226 lung, 95.3%; in the test with NCI-H322M lung, 103%; with HOP-62 NSCLC it was 101%; in the test on NCI-H460 lung it was 99.2%; with HOP-92 NSCLC, 122%. For the same compound, the growth is 54.2% in the test on NCI-H522 lung; 94% with A549/ATCC NSCLC; 110% with 786-0 renal; 113% in the test with COLO 205 colon; 104% in the test on DU-145 prostate; 91.3% in the test with K-562 leukemia. The growth in the test on MALME-3M melanoma is 99.9%; in the test on MDA-MB-231 breast, 116%; in the test on RXF 393 renal, 112%; in the test with SF-268 CNS, 91.3%; in the test with SF-295 CNS, 103%; in the test with SF-539 CNS, 96%. Besides, the growth in the test on UACC-257 melanoma is 76.8%; with M14 melanoma, 97.2%.
Consider `O=C1Nc2ccccc2/C1=N/N1C(=O)CN(CCCl)C1=O`, for which the growth with NCI-H23 lung is 100%; in the test with NCI-H226 lung it was 95.1%; with NCI-H322M lung, 101%; in the test with HOP-62 NSCLC, 97.5%; in the test on NCI-H460 lung, 102%; in the test on HOP-92 NSCLC, 110%. For the same compound, the growth with NCI-H522 lung was 89.7%; in the test on A549/ATCC NSCLC, 104%; with 786-0 renal, 101%; with COLO 205 colon, 112%; with DU-145 prostate, 119%; in the test with K-562 leukemia, 97.5%. The growth with MALME-3M melanoma is 107%; in the test with MDA-MB-231 breast it was 117%; with RXF 393 renal, 115%; in the test with SF-268 CNS it was 102%; in the test on SF-295 CNS, 99.6%; in the test with SF-539 CNS it was 105%. For the same compound, the growth in the test on UACC-257 melanoma is 96.6%; with M14 melanoma, 107%.
As for `COCCn1cc(-c2nc(-c3cc4cccnc4n3C)cs2)c2ccccc21`, the growth in the test on NCI-H23 lung is 39.4%; in the test with NCI-H226 lung, 60.9%; in the test with NCI-H322M lung, 41.6%; in the test on HOP-62 NSCLC, 52.5%; with NCI-H460 lung, 19.9%; with HOP-92 NSCLC, 44.1%. Further, the growth in the test on NCI-H522 lung was -6.38% (active); in the test on A549/ATCC NSCLC, 28.9%; in the test with 786-0 renal, 56.7%; with COLO 205 colon, 11.9%; in the test with DU-145 prostate, 66.8%; with K-562 leukemia, 20%. Also, the growth is 70.7% with MALME-3M melanoma; 37.1% in the test on MDA-MB-231 breast; 70.7% with RXF 393 renal; 58.9% in the test on SF-268 CNS; 36.5% with SF-295 CNS; 60.6% in the test with SF-539 CNS. The growth in the test on UACC-257 melanoma is 49%; in the test with M14 melanoma it was 24.3%.
As to `O=C(CCCCCCCC(=O)N1CCCCC1)N1CCCCC1`, the growth with NCI-H23 lung is 94.6%; in the test with NCI-H226 lung, 109%; in the test on NCI-H322M lung, 115%; in the test on HOP-62 NSCLC, 110%; with NCI-H460 lung, 98.7%; with HOP-92 NSCLC it was 98.8%. In addition, the growth with NCI-H522 lung was 88.8%; in the test on A549/ATCC NSCLC, 102%; in the test with 786-0 renal it was 105%; in the test with COLO 205 colon, 113%; with DU-145 prostate, 106%; in the test with K-562 leukemia it was 114%. The growth in the test with MALME-3M melanoma is 115%; with MDA-MB-231 breast it was 94.1%; in the test on RXF 393 renal, 123%; with SF-268 CNS, 104%; with SF-295 CNS it was 117%; with SF-539 CNS, 103%. In addition, the growth is 89.3% in the test on UACC-257 melanoma and 102% in the test with M14 melanoma.
